Source: PubChem BioAssay (National Center for Advancing Translational Sciences (NCATS))
aSyn yeast inh: qHTS of alpha-syn Inhibitors. Yeast expressing alpha-synuclein, growth rescue, BacTiter-Glo, 24 h. Potency, µM (doses to about 46.1 µM), for the others: at the highest dose growth rescue (activation), usual class: activators. hit rate 0.14% among 370,000. AID 652106, 2013; also: % of control where 0% means no effect; nearly all actives have a fitted effect of over 65% in size
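Readout is rescue of growth in alpha-synuclein-expressing yeast, so inhibitors of toxicity appear as activators. Growth after 24 hr at 30 deg C in galactose medium is quantified by luminescence.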
Abeta rescue: qHTS for compounds that reverse cellular toxicity of Amyloid beta (A-beta) peptide in yeast: Primary Screen; yeast expressing A-beta42, growth rescue, OD600, 48 h; response scale: 0% DMSO, 100% iron-clioquinol control; Potency, µM (top dose mostly 46.1 µM), usual class: activators; hit rate 0.063% among 410,000; AID 1347071, 2019; also: nearly all actives have a fitted effect of over 55% in size
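Yeast growth medium received pinned compounds, then yeast cells expressing toxic A-beta were added; plates incubated at 30 C for 48 hr. Growth read as absorbance at 600 nm, normalized to DMSO and equimolar FeCl3 plus clioquinol controls.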
Mito fusion yeast: qHTS Assay for Small Molecule Inhibitors of Mitochondrial Division or Activators of Mitochondrial Fusion; Potency, µM (highest dose often 46.1 µM), inactives show at the highest dose growth rescue (activation), usual class: activators; S. cerevisiae fusion-defective mutant growth rescue, CellTiterGlo 48 h; hit rate 0.23% among 320,000; also: % of control where 0% means no effect; nearly all actives have a fitted effect of over 45% in size
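Temperature-sensitive fusion-defective S. cerevisiae (e.g. fzo1-1, mgm1-5) were grown with compound in YPEG medium (3% ethanol, 3% glycerol) for 48 hours at 37C. Growth rescue was measured as viability by CellTiterGlo luminescence after 10 minutes at ambient.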
FUS yeast rescue: qHTS for Suppressors of FUS Proteinopathy: Primary screen using FUS-linked yeast assay. S. cerevisiae FUS-expressing, growth rescue, OD600, 24 h. Potency, µM (doses to about 76.6 µM), actives largely listed as activators. hit rate 0.24% among 390,000;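 also: plate controls were DMSO vehicle for no effect and reference control for full effect; nearly all actives have a fitted effect of over 55% in size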
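Quantitative HTS measuring growth restoration of FUS-toxic yeast. Galactose-induced cells (OD 0.005) were exposed 24hr at 30C to compounds at several concentrations, then absorbance at 600 nm was recorded.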
TDP43 rescue: qHTS of TDP-43 Inhibitors. TDP-43 expressing yeast growth rescue, BacTiter-Glo, 24 h. Potency, µM (series often up to 46.1 µM), for inactives: at the highest dose growth rescue (activation), usual class: activators. hit rate 1.8% among 410,000. AID 652104, 2013; also: % of control where 0% means no effect; nearly all actives have a fitted effect of over 50% in size
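Yeast cells expressing TDP-43 under galactose induction are exposed to compounds for 24 hr at 30 deg C. BacTiter-Glo luminescence measures growth, so protective compounds score as activators.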
Active calls of the source: *; [ ] = another dose, or the depositor's remark. Sampled rows, rich in hits. Any-hit rate of the full collection: about 2.2%. Calls follow the shape of the dose curve; as a rule, active = well fitted curve in the direction sought with a large enough effect; inconclusive = small, poorly fitted or top-dose-only effect, or another doubt; inactive = no such curve, though single readings can be large; an effect the other way counts as inactive or inconclusive. Potency is read from the fitted curve at half-maximal effect.

Screening COc1ccc(F)cc1S(=O)(=O)n1nnc2ccccc21 returned aSyn yeast inh inconclusive, Abeta rescue inactive, Mito fusion yeast 0.0%, FUS yeast rescue inconclusive and TDP43 rescue 10µM*.
Screening Cc1ccccc1NC(=O)c1nc(S(=O)(=O)Cc2ccccc2F)ncc1Cl returned aSyn yeast inh -23.8%.
For CC(Cc1cccs1)NC(=S)Nc1ccc(F)cc1 (stereo not given) the results were aSyn yeast inh -0.3%, Abeta rescue 12.6µM*, Mito fusion yeast 0.8%, FUS yeast rescue inactive and TDP43 rescue -18.5%[0.397 µM].
Screening COc1ccc(-c2nc(C)c(CCNC(=O)c3c(F)cccc3F)s2)cc1 returned aSyn yeast inh -0.8%, Abeta rescue inactive, FUS yeast rescue inactive and TDP43 rescue 10µM*.
Screening O=C(Nc1ccc(N2CCOCC2)cc1Cl)C1CCN(C(=O)OCc2ccccc2)CC1 returned aSyn yeast inh -0.2%, Abeta rescue 10µM*, Mito fusion yeast -4.3%, FUS yeast rescue inactive and TDP43 rescue 0.0%.
O=C(Cn1c(=O)n(-c2ccc(Cl)cc2)c(=O)c2oc3ccccc3c21)Nc1ccccc1 was read as Abeta rescue inactive, FUS yeast rescue inactive and TDP43 rescue 8.4%.
CC(=O)Nc1ccc2nc(SCc3ccccc3)sc2c1 was read as Abeta rescue inactive, FUS yeast rescue inactive and TDP43 rescue 17.8µM*.
Screening COc1ccc(-c2nnc(-c3cccnc3)o2)cc1 returned aSyn yeast inh -16.8%, Abeta rescue inactive, Mito fusion yeast -0.8%, FUS yeast rescue inactive and TDP43 rescue 22.4µM*.
Screening N/C(=N\OC(=O)c1cnn(-c2ccccc2)c1C(F)(F)F)c1cc(C(F)(F)F)cc(C(F)(F)F)c1 returned aSyn yeast inh -0.3%, Abeta rescue inactive, Mito fusion yeast 1.3%, FUS yeast rescue inactive and TDP43 rescue -9.2%.
Screening COc1cccc(NC(=O)CCSc2ccc3ccccc3n2)c1 returned aSyn yeast inh 13.2%, Abeta rescue inactive, Mito fusion yeast 21.2% and TDP43 rescue 12.6µM*.
`O=C1Nc2ccc(Br)cc2/C1=C/C1CC=CCC1` (stereo not given) gave aSyn yeast inh -77.1%, Abeta rescue inactive, Mito fusion yeast 4.9%, FUS yeast rescue inactive and TDP43 rescue 20µM*.
`O=C(C1CCN(S(=O)(=O)Cc2ccccc2)CC1)N1CCN(c2ccccc2)CC1` gave Abeta rescue inactive, FUS yeast rescue inactive and TDP43 rescue 22.5%.
Screening O=C(C[n+]1ccccc1)c1ccc(I)cc1 returned aSyn yeast inh -1.1%.
`COc1ccc(/C(N)=N/OC(=O)c2cccc([N+](=O)[O-])c2)cc1` gave aSyn yeast inh -21.4%, Abeta rescue inactive, Mito fusion yeast -0.3%, FUS yeast rescue inactive and TDP43 rescue -9.2%.
For Cc1ccc(-c2nc3nc(C)cc(Nc4ccccc4O)n3n2)cc1 the results were aSyn yeast inh 0.5%, Abeta rescue inactive, FUS yeast rescue inactive and TDP43 rescue inconclusive.
Screening O=C(NC(=S)Nc1ccccn1)c1ccc(-c2ccccc2)cc1 returned aSyn yeast inh 0.7%, Abeta rescue inactive, Mito fusion yeast -9.8%, FUS yeast rescue inactive and TDP43 rescue inconclusive.
`COc1ccccc1N1CCN(C(=O)c2sc3nc(-c4ccc(F)cc4)cn3c2C)CC1` gave aSyn yeast inh 17.3%, Abeta rescue inactive, Mito fusion yeast inconclusive, FUS yeast rescue inconclusive and TDP43 rescue 11.2µM*.
`O=C(/C=C\c1ccc(-c2ccccc2)o1)c1ccccc1` gave aSyn yeast inh 1.7%, Abeta rescue inactive, Mito fusion yeast 10.5%, FUS yeast rescue inactive and TDP43 rescue 2.2%.
For COc1cc(NC(=O)c2cccc3c(-c4cccnc4)coc23)cc(OC)c1OC the results were aSyn yeast inh 0.2%, Abeta rescue inactive, FUS yeast rescue inactive and TDP43 rescue 16.0%.
